Sm TGR block = inhibitors of Schistosoma mansoni thioredoxin glutathione reductase; 3% of 360,000 active; Q962Y6; purified TGR, DTNB reduction, TNB absorbance 405 nm; Potency, µM (titrated, usually from 114 µM), usual class: inhibitors; AID 485364; further: nearly all actives have a fitted effect of over 60% in size
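TGR 20 nM + NADPH 100 uM (dispensed conc.), cpd preinc 15 min RT; start with NADPH (500 uM addition) then DTNB (15 mM addition). Kinetic TNB absorbance, 405 nm filter. Four-parameter Hill fit across titration.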
Pf growth 96h = P. falciparum growth inhibition at 96 hour, primary screen for plastid delayed-death inhibitors. Potency, µM (series often up to 28.7 µM), actives largely listed as inhibitors. 6.9% of 320,000 active. P. falciparum luciferase reporter growth, 96 h
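Two-generation exposure (96 h) targets delayed-death phenotype. Reporter parasites carrying integrated firefly luciferase, in red cells at 2% hematocrit and 0.05% parasitemia final, kept at 37 C, 5% CO2; luminescence loss indicates inhibition.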
SARS PLpro yeast = inhibitors of SARS-CoV papain-like protease in yeast; Potency, µM (doses to about 32.9 µM), most hits filed as activators; 0.19% of 330,000 active; AID 485353; S. cerevisiae expressing SARS-CoV PLpro, growth rescue; calls by dose curve; further: nearly all actives have a fitted effect of over 55% in size
Pf growth 48h = P. falciparum growth inhibition at 48 hours (one generation). P. falciparum luciferase growth in erythrocytes, 48 h. Potency, µM (top dose mostly 28.7 µM), most hits filed as inhibitors. 5.9% of 310,000 active. AID 504832
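Luciferase-expressing parasites in RBCs, 2% Hct / 0.1% parasitemia final; RPMI 1640 + 0.5% Albumax; 37 C, 5% CO2, one generation; luminescence read-out, lower signal = inhibition.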
Large screens that a line does not name were inactive. A selection: hits, their analogues and other compounds. The true share with any hit is near 12%. Unless noted, the call rests on the fitted dose curve; in most records, active means well fitted curve in the direction sought with a large enough effect; inconclusive means small, poorly fitted or top-dose-only effect, or another doubt; inactive means no such curve, though single readings can be large; an effect the other way counts as inactive or inconclusive.

CCOC(=O)c1cc(-c2ccc(OC)cc2)n(CCC(=O)NCc2ccc(OC)cc2)c1C	none (no result: Pf growth 96h, SARS PLpro yeast, Pf growth 48h)
COC/C=C/C1=CC2=CC(=O)C(C)(OC(=O)c3cnc4ccccc4n3)C(=O)C2=CN1CCCCO (stereo not drawn)	Pf growth 96h inconclusive
COc1cccc(C(=O)Nc2ccc3nc(SCc4ccc(C)cc4)sc3c2)c1	none (no result: Pf growth 96h, SARS PLpro yeast, Pf growth 48h)
COc1ccc(N=Cc2c(O)n(CC3CCCO3)c(=O)[nH]c2=O)cc1 (stereo not drawn)	none
CN(C)c1nc(NCc2ccccc2)nc(N/N=C/c2ccc(Br)cc2)n1	Pf growth 96h inconclusive, Pf growth 48h 13µM (no result: Sm TGR block)
COc1ccc2c(CC#N)c[nH]c2c1	Sm TGR block 50µM (no result: Pf growth 96h)
O=C(Cn1cnc2ccc(Cl)cc2c1=O)NC1CCS(=O)(=O)C1 (stereo not drawn)	none
COC(=O)N/N=C/c1c(C)c(C(=O)c2ccc(F)cc2)n2ccccc12	Pf growth 96h inconclusive
CCOC(=O)c1ccc(Nc2ncnc3ccc(C)cc23)cc1	Pf growth 48h inconclusive
Cc1ccccc1OC(C)C(=O)N1CCN(c2ccccn2)CC1 (stereo not drawn)	none
Cc1ccc(NS(=O)(=O)c2cc(C(=O)NCCSc3ccc(C)cc3)ccc2C)cc1	Pf growth 96h 11.7µM, Pf growth 48h inconclusive
C/C(=N\NC(=O)c1cccc(F)c1)c1ccc(Br)s1	Pf growth 96h 3.7µM, Pf growth 48h inconclusive
COc1cc(C(=O)NCC(=O)N2CCN(S(=O)(=O)c3cc(C)ccc3C)CC2)cc(OC)c1OC	Pf growth 96h inconclusive, Pf growth 48h inconclusive
Cc1ccc(-c2csc3nc(=O)c(C)nn23)cc1	Pf growth 96h 5.2µM
CCCCCCCc1c(C)nc(N2CCOCC2)[nH]c1=O	Pf growth 48h 1.47µM (no result: Pf growth 96h)
Clc1ccccc1Cl	none (no result: Sm TGR block, SARS PLpro yeast)
CCCOc1ccc(-c2nc3ccccc3c(=O)o2)cc1	none (no result: Pf growth 96h, SARS PLpro yeast, Pf growth 48h)
CCOC(=O)C1=C(C)NC(=O)NC1/C=C/c1ccccc1OC (stereo not drawn)	none
CN(C)CCCn1cnc2c(c1=N)C(c1ccccc1)c1ccc3ccccc3c1O2 (stereo not drawn)	Pf growth 96h 2.1µM, Pf growth 48h 1.5µM
CCOC(=O)c1c(C)oc2c1c(C=NCCO)c(O)c1ccccc12	Sm TGR block 39.8µM, Pf growth 96h 13.1µM, Pf growth 48h inconclusive
CC1CC(C)CN(S(=O)(=O)c2ccc(NC(=O)c3ccc(=O)[nH]c3)cc2)C1 (stereo not drawn)	Pf growth 96h inconclusive
CCN(CC)CCNC(=O)c1ccc(NC(=O)c2ccc(Cl)c(S(=O)(=O)Nc3ccccc3OC)c2)cc1	Pf growth 96h 2.33µM, Pf growth 48h inconclusive
Cc1cccc(-n2ccnc2SCC(=O)Nc2cccc(S(=O)(=O)NC3=NCCC3)c2)c1C	Pf growth 48h 10µM
CCOc1cc(/C=N\Nc2ncc(F)c(N3CCOCC3)n2)ccc1Oc1nc(Cl)ncc1F	Pf growth 96h 1.9µM, Pf growth 48h 1.7µM
COC(=O)CCCC(=O)N1CCC(CCC(=O)NC2CC2)CC1	none
CCOC(=O)c1cnc2c(C)cc(C)cc2c1NCCc1ccc(OC)c(OC)c1	none (no result: Pf growth 96h, SARS PLpro yeast, Pf growth 48h)
COc1ccc(CP(=O)(c2ccccc2)c2ccccc2)cc1	Pf growth 96h inconclusive, Pf growth 48h inconclusive
COc1ccc(CC(=O)Nc2nnc(CC(C)C)s2)cc1S(=O)(=O)N1CCOCC1	Pf growth 96h inconclusive, Pf growth 48h inconclusive
COC(CNC(=O)C(=O)Nc1cc2c3c(c1)CCN3C(=O)CC2)OC	none
CC(=O)c1c(C)[nH]c(C(=O)CSc2nc3ccccc3n2C)c1C	Pf growth 96h inconclusive
Cc1cc(C)nc(-n2nc(C)cc2NC(=O)CNC2CCCCC2)n1	none
O=C(Nc1ccc(F)c(Cl)c1)C1CCN(S(=O)(=O)c2ccc3c(c2)CCCN3C(=O)C2CCC2)CC1	none (no result: Pf growth 96h, SARS PLpro yeast, Pf growth 48h)
CCOC(=O)c1c(C)[nH]c(C(=O)N/N=C\c2ccccc2Cl)c1C	Pf growth 96h 9.28µM, Pf growth 48h inconclusive
COc1ccc(-c2noc(-c3ccc(NC(C)c4ccccc4)c([N+](=O)[O-])c3)n2)cc1OC (stereo not drawn)	none (no result: Pf growth 96h, SARS PLpro yeast, Pf growth 48h)
COc1cccc(N2CCN(c3ncnc4c3cnn4-c3ccc(C)cc3C)CC2)c1	Pf growth 96h 5.9µM (no result: Pf growth 48h)
Cc1ccc(S(=O)(=O)N2CCN(C(=O)c3ccco3)CC2)c(C)c1	Pf growth 96h 10µM
Cc1cccn2c(=O)c3cc(C(=O)NC4CCCC4)c(=N)n(CCCN4CCOCC4)c3nc12	Pf growth 48h 2.3µM
O=C1CCN(Cc2ccc(O)cc2)CCN1[C@H](CO)c1ccccc1	Sm TGR block inconclusive, Pf growth 48h inconclusive
O=C(O)CN1C(=O)/C(=C/c2ccc(SCc3ccccc3)o2)SC1=S	Sm TGR block 10µM
CCOC(=O)C1=C(C)NC2=C(C(=O)C(C(=O)OCC)C(c3ccccc3OC)C2)C1c1ccccn1 (stereo not drawn)	Pf growth 96h 3.7µM, Pf growth 48h 4.15µM
CC(C)CCn1c(=S)[nH]c2ncccc2c1=O	Pf growth 96h inconclusive
Cc1c(NC(=O)COc2ccccc2Cl)c(=O)n(-c2ccccc2)n1C	none
Cc1ccc(-c2nnn(CC(=O)N(Cc3ccco3)C(C(=O)NC(C)(C)C)c3ccc(C)o3)n2)o1 (stereo not drawn)	Pf growth 48h inconclusive
COc1ccccc1CNC(=O)C(NC(=O)c1ccccc1)C(C)C (stereo not drawn)	Pf growth 48h 13.1µM
